This is part of a sample that, as a whole, favours compounds with a hit. Of some 79,000 tested, about 15% had one in any assay. A number with no mark means an inactive call. Calls of active or inactive are those of the source. Rule as the data show it: active = growth inhibition above about 70%; inactive = the rest.
How the values were obtained:
[1] = NCI Yeast Anticancer Drug Screen. Data for the rad52 strain (AID 147);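 also: 0% = growth of vehicle-treated control cultures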; settings: S. cerevisiae rad52 mutant growth inhibition, active compounds read high
Summary of the method: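 Yeast strain carrying a DNA damage repair alteration was exposed to test compounds. Growth inhibition was measured relative to vehicle-treated controls.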

[2] = NCI Yeast Anticancer Drug Screen. Data for the wt1 strain (AID 149);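 also: 0% = growth of vehicle-treated wt1 cultures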; settings: S. cerevisiae wt1 strain (SPY 50644) growth inhibition, active compounds read high
Summary of the method: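 Measured: growth of wt1 yeast under compound versus vehicle treatment, reported as inhibition.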

[3] = NCI Yeast Anticancer Drug Screen. Data for the rad50EPP+ strain (AID 151);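 also: 0% = growth of vehicle-treated control cultures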; settings: S. cerevisiae rad50 mutant strain, active compounds read high
Summary of the method: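 Yeast strain carrying rad50 alteration (rad50EPP+) exposed to compounds; growth inhibition measured relative to vehicle-treated controls.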

[4] = NCI Yeast Anticancer Drug Screen. Data for the mgt1 strain (AID 153); settings: S. cerevisiae mgt1 mutant growth inhibition, active compounds read high
Summary of the method: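 Yeast mgt1 strain (DNA repair/cell-cycle alteration panel) exposed to compounds; growth inhibition measured relative to vehicle-treated controls.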

[5] = NCI Yeast Anticancer Drug Screen. Data for the rad50 strain (AID 155);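 also: 0% = growth of vehicle-only cultures of the same strain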; settings: S. cerevisiae rad50 strain growth inhibition, active compounds read high
Summary of the method: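 Growth of the mutant yeast was measured after compound exposure and referenced to vehicle-treated cultures.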

[6] = NCI Yeast Anticancer Drug Screen. Data for the mec2-1 strain (AID 157); settings: S. cerevisiae mec2-1 strain, active compounds read high
Summary of the method: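 mec2-1 yeast strain, carrying an alteration in DNA damage repair or cell cycle control, was exposed to compounds; growth inhibition was measured relative to vehicle-treated controls.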

[7] = NCI Yeast Anticancer Drug Screen. Data for the rad14 strain (AID 159);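 also: 0% = growth of vehicle-treated control cultures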; settings: S. cerevisiae rad14 strain growth inhibition, active compounds read high
Summary of the method: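 Here, inhibition of yeast growth was measured after compound exposure, using a strain with a genetic defect in DNA damage repair and vehicle-treated cultures as the reference.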

[8] = NCI Yeast Anticancer Drug Screen. Data for the sgs1 mgt1 strain (AID 161);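 also: 0% = growth of cultures given vehicle only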; settings: S. cerevisiae sgs1 mgt1 strain, active compounds read high
Summary of the method: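 This yeast growth screen uses a strain with defined DNA-repair lesions; compound-treated growth is compared with vehicle-treated growth.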

[9] = NCI Yeast Anticancer Drug Screen. Data for the CLN2oe strain (AID 163);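 also: 0% = growth of vehicle-only control cultures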; settings: S. cerevisiae CLN2oe strain, active compounds read high
Summary of the method: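 Yeast cells carrying a defined cell-cycle control alteration were exposed to test compounds. Growth inhibition was scored against vehicle-treated control cultures.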

[10] = NCI Yeast Anticancer Drug Screen. Data for the cln2 rad14 strain (AID 165);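 also: 0% = growth equal to vehicle treated cultures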; settings: S. cerevisiae cln2 rad14 strain, active compounds read high
Summary of the method: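 Yeast carrying cln2 and rad14 alterations (cell cycle control and DNA damage repair) were exposed to compounds. Growth inhibition was measured against vehicle-treated controls.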

[11] = NCI Yeast Anticancer Drug Screen. Data for the bub3 strain (AID 167); settings: S. cerevisiae bub3 mutant strain, active compounds read high
Summary of the method: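 Whole-cell yeast assay. The mutant strain was incubated with compounds, and growth inhibition was determined by comparison with vehicle-treated cells.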

[12] = at 5.0 µM (retest, dose inferred, filed as 0.5)
[13] = at 50.0 µM (retest, dose inferred, filed as 5.0)

## OC1(c2ccccc2)CSC2=Nc3ccccc3C3CCN1N23 (stereo not given)
[1]; at 1.2 µM
  growth inhibition: -41%
[1]; at 3.7 µM
  growth inhibition: -50%
[1]; at 11.0 µM
  growth inhibition: -45%
[1]; at 33.0 µM
  growth inhibition: -29%
[1]; at 100.0 µM
  growth inhibition: 91% (active)
[2]; at 1.2 µM
  growth inhibition: -82%
[2]; at 3.7 µM
  growth inhibition: -83%
[2]; at 11.0 µM
  growth inhibition: -89%
[2]; at 33.0 µM
  growth inhibition: -33%
[2]; at 100.0 µM
  growth inhibition: 95% (active)
[3]; at 1.2 µM
  growth inhibition: -29%
[3]; at 3.7 µM
  growth inhibition: -40%
[3]; at 11.0 µM
  growth inhibition: -47%
[3]; at 33.0 µM
  growth inhibition: -22%
[3]; at 100.0 µM
  growth inhibition: 66%
[4]; at 1.2 µM
  growth inhibition: -45%
[4]; at 3.7 µM
  growth inhibition: -43%
[4]; at 11.0 µM
  growth inhibition: -38%
[4]; at 33.0 µM
  growth inhibition: 57%
[4]; at 100.0 µM
  growth inhibition: 94% (active)
[5]; at 1.2 µM
  growth inhibition: -66%
[5]; at 3.7 µM
  growth inhibition: -75%
[5]; [12]
  growth inhibition: 24%
[5]; at 11.0 µM
  growth inhibition: -61%
[5]; at 33.0 µM
  growth inhibition: -20%
[5]; [13]
  growth inhibition: 47%
[5]; at 50.0 µM
  growth inhibition: 51.5%
[5]; at 100.0 µM
  growth inhibition: 92% (active)
[6]; at 1.2 µM
  growth inhibition: -86%
[6]; at 3.7 µM
  growth inhibition: -71%
[6]; [12]
  growth inhibition: 12%
[6]; at 11.0 µM
  growth inhibition: -91%
[6]; at 33.0 µM
  growth inhibition: -21%
[6]; [13]
  growth inhibition: 40%
[6]; at 50.0 µM
  growth inhibition: 43.7%
[6]; at 100.0 µM
  growth inhibition: 93% (active)
[7]; at 1.2 µM
  growth inhibition: -51%
[7]; at 3.7 µM
  growth inhibition: -32%
[7]; at 11.0 µM
  growth inhibition: -36%
[7]; at 33.0 µM
  growth inhibition: 13%
[7]; at 100.0 µM
  growth inhibition: 94% (active)
[8]; [12]
  growth inhibition: 27%
[8]; [13]
  growth inhibition: 51%
[8]; at 50.0 µM
  growth inhibition: 80.2% (active)
[9]; at 1.2 µM
  growth inhibition: -23%
[9]; at 3.7 µM
  growth inhibition: -16%
[9]; at 11.0 µM
  growth inhibition: -46%
[9]; at 33.0 µM
  growth inhibition: 2%
[9]; at 100.0 µM
  growth inhibition: 93% (active)
[10]; [12]
  growth inhibition: 25%
[10]; [13]
  growth inhibition: 40%
[10]; at 50.0 µM
  growth inhibition: 16.4%
[11]; at 1.2 µM
  growth inhibition: -56%
[11]; at 3.7 µM
  growth inhibition: -54%
[11]; [12]
  growth inhibition: 19%
[11]; at 11.0 µM
  growth inhibition: -43%
[11]; at 33.0 µM
  growth inhibition: 58%
[11]; [13]
  growth inhibition: 11%
[11]; at 50.0 µM
  growth inhibition: 73.7% (active)
[11]; at 100.0 µM
  growth inhibition: 91% (active)

— PubChem BioAssay (NCI)
